# An excerpt weighted towards active compounds, which were near 7.9% of everything screened.
# KB-V1 MDR tox: qHTS assay for MDR1-selective chemotherapeutics: Primary screen using the drug-selected MDR subline cells KB-V1. KB-V1 MDR cells viability, CellTiter-Glo, 72 h. Potency, µM (series often up to 46.1 µM), hits mostly cytotoxic. 400,000 compounds, 3.4% hits; further: on the % scale 0 is the no-effect control and ±100 the full control effect; nearly all actives have a fitted effect of over 60% in size
#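 Readout: CellTiter-Glo luminescence, 10 min after addition. Cells: KB-V1 MDR subline, 72 h at 37 degrees C with compound. Analysis: corrected, normalized data fitted to concentration-effect curves.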
# HT1080-NT tox: qHTS for induction of synthetic lethality in tumor cells producing 2HG: qHTS for the HT-1080-NT fibrosarcoma cell line; HT-1080-NT fibrosarcoma viability, CellTiter-Glo ATP luminescence, 48 h; Potency, µM (highest dose often 46.1 µM), inactives show at the highest dose activity, negative = less viability, hits mostly cytotoxic; 360,000 compounds, 1.6% hits;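 further: NT is the 2HG producing partner of a matched IDH1 knockdown line; 0% = DMSO-treated cells and -100% = media-only wells without cells; nearly all actives have a fitted effect of over 55% in size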
#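 Viability by CellTiter-Glo luminescence after 48 h compound exposure at 37C of HT-1080-NT cells (750/well, RPMI, 5% FBS). % activity scaled between DMSO wells and medium-only wells, then curve-fitted and categorized by curve class.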
# KB-3-1 cytotox: qHTS assay for MDR1-selective chemotherapeutics: Primary screen using the parental adenocarcinoma cell KB-3-1. KB-3-1 viability, CellTiter-Glo ATP luminescence, 72 h. Potency, µM (doses to about 46.1 µM), actives largely listed as cytotoxic. 400,000 compounds, 1.4% hits; further: on the % scale 0 is the no-effect control and ±100 the full control effect; nearly all actives have a fitted effect of over 60% in size
#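 Viability of parental KB-3-1 cells, measured by CellTiter-Glo luminescence, followed a 72 h incubation at 37 °C with pinned compounds in phenol-red-free DMEM containing 10% FBS.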
# HT1080 IDH1KD tx: qHTS for induction of synthetic lethality in tumor cells producing 2HG: qHTS for the HT-1080-IDH1KD cell line | AID 686971, 2013 | HT-1080 IDH1 knockdown viability, ATP luminescence, 48 h | Potency, µM (top dose mostly 46.1 µM), without a hit: at the top dose activity, negative = toxicity, hits mostly cytotoxic | 360,000 compounds, 2% hits;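 further: 0% = DMSO wells and -100% = cell-free medium wells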
#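 HT-1080-IDH1KD cells (IDH1 knocked down), 750/well in RPMI with 5% FBS, treated with compound 48 h at 37 degrees C. Viability by CellTiter-Glo luminescence, normalised to DMSO and no-cell wells; concentration-response curves classed.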
# SW480 rerep: A quantitative high throughput screen for small molecules that induce DNA re-replication in SW480 colon adenocarcinoma cells. SW480 DNA re-replication, Hoechst DNA content imaging, 48 h. 340,000 compounds, 1.8% hits. Potency, µM (highest dose often 46.1 µM), without a hit: at the highest dose re-replication activation, hits mostly activators; further: % of control where 0% means no effect; nearly all actives have a fitted effect of over 55% in size
#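 Compounds, transferred as 23 nL by pin tool, were incubated with cells for 48 hr; DNA content per nucleus was then quantified by Hoechst staining and fluorescence plate imaging.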
# MCF10A rereplic: A quantitative high throughput screen for small molecules that induce DNA re-replication in MCF 10a normal breast cells | MCF 10A DNA re-replication, Hoechst nuclear intensity, 48 h | 350,000 compounds, 2.9% hits | Potency, µM (doses to about 46.1 µM), inactives show at the top dose activity, positive = re-replication, hits mostly activators; further: % of control where 0% means no effect; nearly all actives have a fitted effect of over 50% in size
# Numbers without * were called inactive; i = inactive; ? = inconclusive; . = no result shown. The call rests on the fitted dose curve; in most records, active means well fitted curve in the direction sought with a large enough effect; inconclusive means small, poorly fitted or top-dose-only effect, or another doubt; inactive means no such curve, though single readings can be large; an effect the other way counts as inactive or inconclusive. Potency means the concentration at half of the fitted maximal effect.
SMILES,KB-V1 MDR tox,HT1080-NT tox,KB-3-1 cytotox,HT1080 IDH1KD tx,SW480 rerep,MCF10A rereplic
CCOC(=O)/C(=N\Nc1ccc(C(C)=O)cc1)c1csc(Nc2ccccc2)n1,?,16.4µM*,?,16.4µM*,?,22.7%
Cc1ccccc1-n1cnc2cc(NCc3cccs3)ccc21,i,-28.1%,?,?,18.4µM*,?
C/C(=N\NC(=O)c1cccnc1)c1cc(C)oc1C,i,-2.0%,i,-0.7%,20.6µM*,7.1%
Cc1ccc(O)c(C2=Nc3ccccc3N=C(c3cccs3)C2)c1,14.6µM*,-0.1%,?,-1.5%,2.7%,20.6µM*
COc1ccc(CCNC(=O)C(=O)NCC2CCCN2S(=O)(=O)c2ccccc2)cc1 (configuration not stated),i,?,i,-4.6%,4.61µM*,?
Cc1ccc(OCCCN2C(=O)C(=O)c3cc(C)ccc32)cc1,i,-9.1%,?,-11.0%,23.1µM*,20.6µM*
COC(=O)c1cc(COC(=O)CNC(=O)c2ccc(Br)cc2)oc1C,i,21.8%,i,14.8%,-13.2%,9.6%
CNC(=O)c1cc(Oc2ccc(NC(=O)c3[nH]c(-c4ccccc4)c4c3C(=O)N(C)C4=O)cc2)ccn1,i,20.3%,i,11.1%,.,.
CC1(C)Cc2c(sc(/N=C/N3CCCCCC3)c2C#N)C(C)(C)N1,i,-6.6%,?,?,0.5%,16.4µM*
CCCCNc1c(-c2cccc(-c3ccc(OC)cc3)c2)nc2ccc(C)cn12,?,?,?,?,?,4.11µM*
O=C(CCC1CCCCC1)N1CCN(Cc2ccc3c(c2)OCO3)CC1,23.1µM*,-15.0%,?,-9.5%,-0.6%,8.7%
Cc1ccc(S(=O)(=O)N2C[C@H]3C(=O)C[C@@H](c4ccccc4F)N(S(=O)(=O)c4ccc(C)cc4)[C@H]3C[C@H]2c2ccccc2F)cc1,i,12.3%,i,2.9%,.,.
COc1cc(OC)cc(C2=Cc3ccc(OC)cc3C(CC(C)=O)N2c2ccc(C#CC3(O)CCCCC3)cc2)c1 (configuration not stated),i,-17.1%,?,-24.2%,.,.
Cc1ccc(S(=O)(=O)CCC(=O)NC2CCCC2)cc1,i,2.6%,i,12.8%,20.6µM*,1.2%
O=C(N/N=C/c1ccccc1OC(F)F)c1cc(-c2ccncc2)nc2ccccc12,i,?,18.4µM*,2.06µM*,11.6µM*,4.61µM*
Nc1ccn(CCCNCC(c2ccccc2)c2ccccc2)c(=O)n1,i,-0.2%,i,6.2%,.,.
COc1cc(C(=O)/C=C/Nc2ccc(NC(C)=O)cc2)cc(OC)c1OC,20.6µM*,?,i,18.4µM*,2.4%,13µM*
CCOc1ccccc1CN1[C@@H](c2ccc(OC)cc2)CC(C(=O)OC)(C(=O)OC)[C@H]1c1ccccc1,?,4.9%,?,-4.7%,.,.
C=CCNc1nc(-c2cccs2)c(CC(=O)O)s1,i,-12.7%,i,-2.6%,-6.4%,24.2%
CC1(C)Cc2nc3sc4c(=O)[nH]cnc4c3cc2CS1,i,-2.2%,i,-0.2%,-0.7%,10.0%
Oc1c(Cl)cc(Cl)cc1/C=N/NC(=S)NC1CC2C=CC1C2 (configuration not stated),i,?,?,20.6µM*,18.4µM*,7.31µM*
Cc1ccccc1OCC(=O)NCC(=O)OCC(=O)c1ccc2c(c1)CCCC2,i,.,?,.,.,.
N=c1n(CCN2CCCC2)c2ccccc2n1CC(O)c1ccc(Cl)c(Cl)c1 (configuration not stated),i,?,i,?,?,23.1µM*
